Assay [1] can be described thus: viability loss with induced miR-34 in A549 – imaging, A549 dox-inducible miR-34, nuclei and caspase counts, primary screen (AID 1347080). The following applies: A549 miR-34 inducible, Hoechst nuclei count, 48 h.
Assay [2] has as its target NAD(+) hydrolase SARM1 (Homo sapiens) (UniProt Q6SZW1). Description: blocking NAD cleavage by SARM1 SAM-TIR – cell lysate, NAD-Glo luminescence (AID 1508614;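 active = compound whose remaining NAD level is above about 45 nM, limit read from the data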;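 note: higher remaining NAD means stronger inhibition of SARM1 NADase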). As to conditions: SAM-TIR HEK293T lysate NADase, at 1 µM, stronger effect = higher value.
Assay [3] in a line: galactose survival enhancers in mitochondrial complex I cybrids – cell-based, galactose medium, ATP luminescence, primary screen (AID 1645843;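 active = z-score of at least 1.8 in each of two replicates, scored against plate mean and spread of sample wells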;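 note: positive z means more ATP and so rescue of galactose-driven cybrid death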). The following applies: complex I mutant cybrid cells, 72 h, stronger effect = higher value.
The target of assay [4] is ATP-dependent translocase ABCB1 (Homo sapiens) (UniProt P08183). In words: P-glycoprotein substrate transport blockade – cell-based (AID 377; in the data active = fluorescence slope change above about 50%). The following applies: MDR1-expressing cells, fluorescent substrate accumulation slope; stronger effect = higher value; concentration not given here.
A short description of assay [5]: compounds altering viability of human ES cells (AID 493140; call rule not given here;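 note: cells exposed to compounds for four days before counting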). The following applies: human embryonic stem cell survival screen; stronger effect = higher value.
Assay [6] can be described thus: P. berghei load reduction in hepatocytes – cell-based, HepG2, luciferase luminescence, HepG2 viability, primary screen (AID 624349; in the data active = parasite load remaining mostly below about 12%, no sharp cut-off; inactive = mostly above about 10%;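 note: 100% = mean of DMSO negative control wells on the same plate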). The following applies: P. berghei liver stage in HepG2, luciferase luminescence, concentration not given here; parasite load remaining: stronger effect = lower value; viability: measured here: HepG2 viability without parasites.
The target of assay [7] is Mitogen-activated protein kinase 7 (Homo sapiens) (UniProt Q13164). Description: Gal4-ERK5 driven luciferase induction – cell-based, HTS, primary screen (AID 1508626;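 active = luciferase signal above three times the same-plate solvent-only control wells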;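 note: luciferase driven by Gal4-ERK5 fusion binding five Gal4 sites before minimal TATA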). The following applies: HeLa Gal4-ERK5 transactivation, 18 h, at 5 µM, stronger effect = higher value.
Assay [8] in a line: MELAS cybrid and Rieske KO viability enhancers – cell-based, MELAS cybrids, Rieske KO mouse fibroblasts, CellTiter-Glo, primary screen (AID 1508586;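 active = mean z-score across replicates of 1.96 or higher in either the MELAS or the Rieske mutant cell line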;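 note: z relative to plate mean and SD of compound and empty wells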). The following applies: low glucose. In general terms: In ATP-based viability assays light output follows the ATP content of the culture.
The mark [9] stands for this setting: measured here: relative caspase fold change +Dox/-Dox.
[10] abbreviates: measured here: total cells with miR-34 induction, stronger effect = lower value.
[11] abbreviates: measured here: total cells without miR-34 induction.
The mark [12] stands for this setting: stronger effect = lower value, cell number ratio, induced over uninduced.
The mark [13] stands for this setting: MELAS cybrid survival, CellTiter-Glo 48 h, stronger effect = higher value.
The mark [14] stands for this setting: Rieske KO mouse fibroblast survival, CellTiter-Glo 72 h.

For orientation: viability means a read-out of living cells in per cent, often relative to untreated cells.

The structures appear in SMILES notation. Results filed as inconclusive are left out. The source made the active and inactive calls.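 Rule for the calls, unless noted: active = compounds whose cell count with miR-34 switched on is under 0.7 times the count with it off; inactive = the rest.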

Sequence of ATP-dependent translocase ABCB1 (Homo sapiens) (P08183 whole entry, looked up): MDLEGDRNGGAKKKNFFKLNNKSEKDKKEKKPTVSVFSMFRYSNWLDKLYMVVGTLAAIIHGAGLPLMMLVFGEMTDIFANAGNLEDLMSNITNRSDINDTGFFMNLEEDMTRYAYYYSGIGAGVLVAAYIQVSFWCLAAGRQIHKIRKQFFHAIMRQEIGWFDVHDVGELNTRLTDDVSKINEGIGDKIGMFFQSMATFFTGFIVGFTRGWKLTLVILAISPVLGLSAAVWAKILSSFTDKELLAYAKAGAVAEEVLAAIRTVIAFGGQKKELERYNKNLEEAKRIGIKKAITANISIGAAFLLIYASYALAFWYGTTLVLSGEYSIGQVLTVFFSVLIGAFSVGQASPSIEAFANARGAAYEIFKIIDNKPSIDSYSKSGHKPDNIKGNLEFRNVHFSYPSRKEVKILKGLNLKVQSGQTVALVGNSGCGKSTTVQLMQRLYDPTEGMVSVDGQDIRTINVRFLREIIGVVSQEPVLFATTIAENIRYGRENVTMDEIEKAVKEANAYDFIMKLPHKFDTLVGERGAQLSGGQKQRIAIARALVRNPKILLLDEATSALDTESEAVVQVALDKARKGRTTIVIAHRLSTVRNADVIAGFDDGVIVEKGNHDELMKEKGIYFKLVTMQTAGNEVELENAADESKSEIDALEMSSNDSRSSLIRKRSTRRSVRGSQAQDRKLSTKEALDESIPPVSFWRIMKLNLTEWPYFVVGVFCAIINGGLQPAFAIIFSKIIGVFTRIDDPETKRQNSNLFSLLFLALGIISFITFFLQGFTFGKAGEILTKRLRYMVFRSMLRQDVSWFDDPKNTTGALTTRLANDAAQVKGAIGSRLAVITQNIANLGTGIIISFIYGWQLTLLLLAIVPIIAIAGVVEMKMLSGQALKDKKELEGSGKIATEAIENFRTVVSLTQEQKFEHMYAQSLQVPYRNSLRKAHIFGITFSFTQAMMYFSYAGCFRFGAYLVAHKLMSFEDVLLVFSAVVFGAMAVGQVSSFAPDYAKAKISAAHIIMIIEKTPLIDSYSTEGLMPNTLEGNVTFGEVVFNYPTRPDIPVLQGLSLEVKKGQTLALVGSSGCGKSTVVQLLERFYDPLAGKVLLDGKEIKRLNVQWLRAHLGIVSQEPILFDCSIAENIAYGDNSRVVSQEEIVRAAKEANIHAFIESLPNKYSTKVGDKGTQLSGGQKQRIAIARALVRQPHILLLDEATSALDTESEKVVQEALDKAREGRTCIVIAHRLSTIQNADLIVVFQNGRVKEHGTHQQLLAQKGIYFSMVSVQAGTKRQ
Sequence of Mitogen-activated protein kinase 7 (Homo sapiens) (Q13164 whole entry, looked up, the tested form may be a part): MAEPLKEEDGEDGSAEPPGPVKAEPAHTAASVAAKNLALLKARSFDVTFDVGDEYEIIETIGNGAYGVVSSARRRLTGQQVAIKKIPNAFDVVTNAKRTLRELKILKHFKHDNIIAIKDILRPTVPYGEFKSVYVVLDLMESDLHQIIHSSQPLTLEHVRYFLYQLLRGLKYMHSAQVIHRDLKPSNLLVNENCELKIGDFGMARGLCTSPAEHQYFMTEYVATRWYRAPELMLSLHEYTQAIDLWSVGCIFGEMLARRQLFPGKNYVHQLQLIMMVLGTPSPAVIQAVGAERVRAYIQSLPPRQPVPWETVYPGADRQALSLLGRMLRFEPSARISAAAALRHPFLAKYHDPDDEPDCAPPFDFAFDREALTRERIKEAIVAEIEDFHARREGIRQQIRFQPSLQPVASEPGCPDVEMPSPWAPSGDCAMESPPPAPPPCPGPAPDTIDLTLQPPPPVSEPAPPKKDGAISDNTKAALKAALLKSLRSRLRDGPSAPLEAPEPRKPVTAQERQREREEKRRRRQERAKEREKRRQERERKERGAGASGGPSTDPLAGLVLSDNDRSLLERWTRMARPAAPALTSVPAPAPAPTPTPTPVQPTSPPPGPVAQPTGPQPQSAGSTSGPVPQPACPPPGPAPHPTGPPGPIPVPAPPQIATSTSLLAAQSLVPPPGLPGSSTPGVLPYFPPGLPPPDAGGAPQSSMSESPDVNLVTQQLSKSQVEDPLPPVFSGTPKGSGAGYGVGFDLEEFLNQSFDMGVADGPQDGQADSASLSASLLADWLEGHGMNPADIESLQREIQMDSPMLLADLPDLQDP
Sequence of NAD(+) hydrolase SARM1 (Homo sapiens) (Q6SZW1 whole entry, looked up): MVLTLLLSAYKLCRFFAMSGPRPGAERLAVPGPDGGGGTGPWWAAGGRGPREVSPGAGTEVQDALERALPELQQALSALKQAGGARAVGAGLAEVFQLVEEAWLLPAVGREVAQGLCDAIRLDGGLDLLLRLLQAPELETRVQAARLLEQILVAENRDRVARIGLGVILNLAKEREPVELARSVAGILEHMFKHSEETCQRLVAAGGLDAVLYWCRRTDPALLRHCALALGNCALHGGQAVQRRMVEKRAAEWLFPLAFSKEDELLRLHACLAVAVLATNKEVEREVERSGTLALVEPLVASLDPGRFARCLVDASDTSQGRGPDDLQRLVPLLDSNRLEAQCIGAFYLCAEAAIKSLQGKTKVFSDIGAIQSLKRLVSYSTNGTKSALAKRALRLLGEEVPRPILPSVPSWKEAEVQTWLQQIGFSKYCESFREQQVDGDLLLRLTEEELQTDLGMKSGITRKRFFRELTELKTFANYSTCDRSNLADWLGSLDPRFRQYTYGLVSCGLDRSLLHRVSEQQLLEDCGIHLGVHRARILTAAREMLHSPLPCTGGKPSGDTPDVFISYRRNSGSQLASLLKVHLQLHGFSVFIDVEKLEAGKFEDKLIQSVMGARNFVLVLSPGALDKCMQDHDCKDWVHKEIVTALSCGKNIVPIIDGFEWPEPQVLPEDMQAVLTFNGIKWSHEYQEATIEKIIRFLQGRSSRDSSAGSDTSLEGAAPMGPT

For `CCC(C)(C)O`, the results for the fold change in assay [1] (stronger effect = lower value) and in assay [1] (setting [9]) were 0.953 (inactive) and 0.901, respectively. Also, the cell count is 9020 in assay [1] (setting [10]) and 9470 in assay [1] (setting [11]). Further, the remaining NAD in assay [2] was 10 nM (inactive).

For the compound `COc1cc2c(cc1OC)[C@@]13CCN4CC5=CCOC6CC(=O)N2C1C6C5CC43` (some centres not stated), the fold change in assay [1] (setting [12]) was 0.989 (inactive); in assay [1] (setting [9]), 1.53. Moreover, the cell count in assay [1] (setting [10]) is 8280; in assay [1] (setting [11]) it was 8360. Moreover, in assay [3], the z-score was -0.335 (inactive).

`C[C@]12CC[C@H]3[C@@H](CC[C@]4(O)C[C@@H](O)CC[C@]34C=O)[C@@]1(O)CC[C@@H]2C1=CC(=O)OC1`: the fluorescence slope change in assay [4] is 11.2% (inactive). Also, the survival in assay [5] is 1.42 (inactive). The parasite load remaining in assay [6] was 0.385% (inactive). Besides, the viability in assay [6] turned out to be 54%. Also, the fold change in assay [1] (stronger effect = lower value) was 1.08 (inactive); in assay [1] (setting [9]), 0.794. The cell count turned out to be 773 in assay [1] (setting [10]) and 713 in assay [1] (setting [11]). Moreover, in assay [7], the luciferase signal is 16 AU (inactive).

In the case of `CN[C@@H]1[C@@H](O)[C@@H](O[C@@H]2[C@@H](O)[C@H](O[C@H]3O[C@H]([C@@H](C)NC)CC[C@H]3N)[C@@H](N)C[C@H]2N)OC[C@]1(C)O`, the parasite load remaining in assay [6] was 20.1% (inactive). In addition, the viability in assay [6] was 64.5%. Moreover, the figures for the fold change in assay [1] (stronger effect = lower value) and in assay [1] (setting [9]) were 0.872 (inactive) and 1.03, respectively. The results for the cell count in assay [1] (setting [10]) and in assay [1] (setting [11]) were 10000 and 11500, respectively. For the same compound, the results for the z-score in assay [8] (setting [13]) and in assay [8] (setting [14]) were 0.508 (inactive) and 0.179, respectively.

Consider `CCC(=O)OC(Cc1ccccc1)(c1ccccc1)C(C)CN(C)C` (configuration not stated), for which the survival in assay [5] is 8.25 (inactive). The parasite load remaining in assay [6] was 85.5% (inactive). Further, in assay [6], the viability turned out to be 74.7%. The fold change in assay [1] (stronger effect = lower value) is 0.896 (inactive); in assay [1] (setting [9]), 0.845. Besides, the cell count in assay [1] (setting [10]) is 9110; in assay [1] (setting [11]), 10200. The z-score in assay [8] (setting [13]) was 0.276 (inactive); in assay [8] (setting [14]), -0.451.

Turning to `O=C1OCCN1N=Cc1ccc([N+](=O)[O-])o1`, the fluorescence slope change in assay [4] is 82.1% (active). Besides, in assay [5], the survival was 4.33 (inactive). For the same compound, the parasite load remaining in assay [6] was 34.2% (inactive). The viability in assay [6] was found to be 103%. In addition, the values for the fold change in assay [1] (setting [12]) and in assay [1] (setting [9]) were 0.869 (inactive) and 1.27, respectively. Moreover, the results for the cell count in assay [1] (setting [10]) and in assay [1] (setting [11]) were 7950 and 9150, respectively. Moreover, the z-score was -1.23 (inactive) in assay [8] (setting [13]) and -1.17 in assay [8] (setting [14]).

Regarding `CN1[C@@H]2CC[C@H]1CC(OC1c3ccccc3CCc3ccccc31)C2` (some centres not stated), the parasite load remaining in assay [6] is 67% (inactive). The viability in assay [6] is 69.7%. In addition, the values for the fold change in assay [1] (setting [12]) and in assay [1] (setting [9]) were 0.913 (inactive) and 0.451, respectively. The cell count in assay [1] (setting [10]) turned out to be 8290; in assay [1] (setting [11]), 9070. Further, the z-score in assay [8] (setting [13]) was -1.44 (inactive); in assay [8] (setting [14]), 0.907.

`C[C@]12CC[C@H](O)C[C@H]1CC[C@@H]1[C@@H]2C[C@@H](O)[C@]2(C)[C@@H](C3=CC(=O)OC3)CC[C@]12O`: in assay [5], the survival is 8.33 (inactive). The parasite load remaining in assay [6] is 0.32% (inactive). Moreover, the viability in assay [6] was determined as 57%. Also, the fold change in assay [1] (stronger effect = lower value) is 0.713 (inactive); in assay [1] (setting [9]) it was 1.4. The cell count in assay [1] (setting [10]) is 550; in assay [1] (setting [11]) it was 772. In addition, the z-score was 2.02 (active) in assay [8] (setting [13]) and -0.935 in assay [8] (setting [14]).

Consider `C[C@]12CCC(=O)C=C1CC[C@@H]1[C@@H]2C(=O)C[C@]2(C)C(=O)CC[C@@H]12`, for which, in assay [5], the survival is 4.17 (inactive). The parasite load remaining in assay [6] was 81.1% (inactive). Also, the viability in assay [6] worked out at 96.5%. Moreover, the figures for the fold change in assay [1] (stronger effect = lower value) and in assay [1] (setting [9]) were 0.907 (inactive) and 0.858, respectively. Besides, the results for the cell count in assay [1] (setting [10]) and in assay [1] (setting [11]) were 9500 and 10500, respectively. Also, the z-score in assay [8] (setting [13]) is 0.15 (inactive); in assay [8] (setting [14]) it was -0.446.

The values above are taken from PubChem BioAssay.
